High-throughput results (PubChem BioAssay)
In the library only some 31% were active in any assay of this set; here they are far more common.
CYP2C9 inhib: inhibitors of human CYP2C9 | P11712 | CYP2C9 Supersomes, luciferin-H conversion, luminescence | inhibition, % at 5 µM | 96,000 tested, 20% active | AID 777;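 active means blocking of liver enzyme CYP2C9 beyond about 50% at 5 µM, limit read from the data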
Target sequence (P11712 whole entry, looked up): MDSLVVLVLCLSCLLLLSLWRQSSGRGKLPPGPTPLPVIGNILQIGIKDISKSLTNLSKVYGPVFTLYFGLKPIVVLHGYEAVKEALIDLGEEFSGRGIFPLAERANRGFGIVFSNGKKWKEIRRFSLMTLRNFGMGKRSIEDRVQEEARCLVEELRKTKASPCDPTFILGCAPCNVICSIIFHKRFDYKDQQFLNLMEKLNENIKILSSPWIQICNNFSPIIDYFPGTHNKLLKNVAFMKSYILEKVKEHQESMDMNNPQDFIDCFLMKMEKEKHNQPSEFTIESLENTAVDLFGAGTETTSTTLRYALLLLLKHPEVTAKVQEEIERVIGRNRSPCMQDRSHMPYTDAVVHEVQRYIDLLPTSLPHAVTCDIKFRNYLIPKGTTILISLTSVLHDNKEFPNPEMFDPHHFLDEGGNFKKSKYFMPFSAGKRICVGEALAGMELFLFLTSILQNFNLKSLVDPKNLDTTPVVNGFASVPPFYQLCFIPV
CYP2C9 activ: activators of human CYP2C9. P11712. recombinant CYP2C9, luciferin-H conversion, luminescence; active compounds read high; factor 1 = untreated enzyme, 0 = blocked. activation factor at 5 µM. 96,000 tested, 1.4% active. AID 1024;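 active means activation factor of 2 or more for CYP2C9 at a 5 µM dose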;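 further: 0 = sulfaphenazole-blocked wells and 1 = vehicle-only wells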
CYP2C19 activ: activators of human cytochrome P450 2C19. P33261. recombinant CYP2C19, luciferin-H EGE luminescence; active compounds read high; 0 = fully inhibited enzyme, 1 = untreated enzyme. activation factor at 5 µM. 96,000 tested, under 10 active. AID 1025;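 active means activation factor of at least 2 at 5 µM in the primary screen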;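 further: 0 = wells with 2.5 mM tranylcypromine and 1 = vehicle-only wells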
CYP2C19 inh: human CYP2C19 inhibition; CYP2C19 Supersomes, luciferin-H EGE luminescence, 30 min; inhibition, % at 5 µM; 96,000 tested, 21% active; AID 778;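 active means CYP2C19 inhibition above a set limit at 5 µM in the primary screen, cut at about 50% in these data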;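 further: plate controls were negative control wells for no effect and 2.5 mM tranylcypromine positive control for full effect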
Active calls of the source: *.

SMILES | CYP2C9 inhib | CYP2C9 activ | CYP2C19 activ | CYP2C19 inh
N#CCCn1cnc2c(=S)nc[nH]c21 | -8 | 1.1 | 1.1 | -5
O=C(NC1CCCCCCC1)C1CCN(c2nc3ccccc3o2)CC1 | 29 | 0.7 | 0.6 | 36
COCC(=O)N(C)c1nnc(-c2cnc(C)cn2)s1 | 7 | 0.9 | 1 | 1
CC(C)Sc1n[nH]c2nc3c(c(=O)n12)C1(CCCC1)Cc1ccccc1-3 | 28 | 0.7 | 1.1 | -7
CC1(C)CC(=O)c2cnc(NC(=O)c3ccco3)nc2C1 | 6 | 0.9 | 1 | 3
CC1=CC(C)(C)N(S(=O)(=O)c2ccc(F)cc2)c2ccccc21 | 46 | 0.5 | 0.4 | 58*
N#Cc1nc(COc2ccc(Cl)cc2Cl)oc1N1CCN(c2ccccc2)CC1 | 42 | 0.6 | 0.4 | 58*
Cc1cc(Cl)ccc1NC(=O)CSc1nnc(Cc2cccs2)n1Cc1ccco1 | 49 | 0.5 | 0.4 | 61*
COc1ccc(S(=O)(=O)Nc2ccccc2)cc1OC | -7 | 1.1 | 0.1 | 90*
O=C(CCCN1C(=O)c2ccccc2C1=O)OC1CSCC1NC(=O)c1ccccc1 (stereo not drawn) | 3 | 1 | 0.3 | 70*
C=CCN1/C(=C(\C#N)C2=NS(=O)(=O)c3ccccc32)N(C)c2ccccc21 | 36 | 0.6 | 0.5 | 55*
CCOC(=O)c1[nH]c(C)c(C(=O)Nc2cccc(Cl)c2C)c1C | 43 | 0.6 | 0.8 | 17
COc1ccc(C2(C(=O)NCCCN3CCOCC3)CCOCC2)cc1 | -3 | 1 | 1 | 3
Cn1c(SCC(=O)N2c3ccccc3Sc3ccccc32)nnc1-c1ccco1 | 70* | 0.3 | 0.3 | 68*
COc1cc2c(cc1NC(=O)COc1ccccc1OC)oc1ccccc12 | 16 | 0.8 | 1 | 1
O=C(c1ccccc1)N1CCC(c2nc3c(nnn3Cc3ccccc3Cl)c(=O)[nH]2)CC1 | 63* | 0.4 | 0.6 | 40
Cc1ccc(S(=O)(=O)N2CCCCC2C(=O)NCc2ccco2)cc1 (stereo not drawn) | 33 | 0.7 | 0.1 | 94*
CCOC(=O)C1CCN(S(=O)(=O)c2ccc(Cl)cc2OC)CC1 | -43 | 1.4 | 0.2 | 84*
CC(C)(C)c1ccc(OCC(O)CSc2ncn[nH]2)cc1 (stereo not drawn) | 12 | 0.9 | 0.9 | 5
O=C(Cc1ccc(Br)cc1)N1CCN(c2ccc(F)cc2)CC1 | 76* | 0.2 | 0 | 97*
Cn1c(/C=N/NC(=O)c2ccccc2Br)nc2ccccc21 | 62* | 0.4 | 0.3 | 69*
COC(=O)CCN(C1CCCCC1)S(=O)(=O)c1ccc(S(=O)(=O)NC2CCCCC2)cc1 | 100* | 0 | 0 | 97*
O=C(O)c1ccc(-c2ccccc2)[nH]1 | -56 | 1.6 | 0.3 | 72*
CCOC(=O)CSc1nc2cc(C(=O)NCc3ccco3)ccc2c(=O)n1C1CCCCC1 | 51* | 0.5 | 0.8 | 20
O=C(Cn1nc(-c2cccc(Cl)c2)ccc1=O)Nc1cccnc1 | 11 | 0.9 | 0.9 | 14
SMILES | CYP2C9 inhib | CYP2C9 activ | CYP2C19 activ | CYP2C19 inh
CCOC(=O)C1=C(N)OC2=C(C(=O)CC(C)(C)C2)C1c1ccccc1OCC#N (stereo not drawn) | 79* | 0.2 | 0.3 | 71*
CCOC(=O)c1c(Nc2nc(C)c(C(=O)NC)s2)sc(C)c1C | 65* | 0.4 | 0.6 | 40
Cc1ccccc1NC(=O)CSc1nc(COc2ccccc2)nc2ccccc12 | 95* | 0.1 | 0.2 | 76*
CNC(=O)CC(C(=O)O)c1ccc(OC(C)C)cc1 (stereo not drawn) | 16 | 0.8 | 1 | 4
COc1ccc(Cl)cc1S(=O)(=O)n1cnc2ccccc21 | 31 | 0.7 | 0.2 | 78*
CN(C)S(=O)(=O)N(CC(=O)Nc1ccc(F)c(F)c1)c1ccccc1 | 56* | 0.4 | 0.7 | 28
COc1ccc2c(-c3ccccc3)cc(=O)[nH]c2c1 | 41 | 0.6 | 0.9 | 5
COc1cc(NC(=O)NCc2ccncc2)cc(OC)c1OC | 67* | 0.3 | 0.4 | 62*
CC(C)C(NC(=O)C1CCCCC1)C(=O)Nc1ccccn1 (stereo not drawn) | 12 | 0.9 | 1 | -3
O=C(Cc1cccc2ccccc12)N/N=C/c1ccc(F)cc1 | 14 | 0.9 | 0.8 | 17
COc1cc2[nH]c(=S)n(NC(=O)CC(C)C)c(=O)c2cc1OC | 2 | 1 | 1 | 2
COC(=O)CON1C(=O)c2ccccc2C1=O | -26 | 1.3 | 1.3 | -28
O=C(NC1CCCCCC1)C1CCN(S(=O)(=O)c2ccccc2)CC1 | -80 | 1.8 | 1.1 | -5
CCN(CCNC(=O)C1CCN(S(=O)(=O)c2cccc3nsnc23)CC1)c1ccccc1 | -3 | 1 | 0.9 | 13
O=C1NC(c2cn(-c3ccccc3)nc2-c2cccs2)C(C(=O)c2cccnc2)C(O)(C(F)(F)F)N1 (stereo not drawn) | 14 | 0.9 | 1 | 4
O=C1C2C3C=CC(C3)C2C(=O)N1c1cccnc1 (stereo not drawn) | -10 | 1.1 | 1.1 | -10
CCCCNC(=O)c1c(N)n(/N=C/c2ccccn2)c2nc3ccccc3nc12 | 29 | 0.7 | 0.8 | 15
CC1(C)NC(=O)N(CC(=O)Nc2nc(-c3ccc(F)cc3)cs2)C1=O | -64 | 1.6 | 1 | 0
Cc1cc(C(=O)NCCCN2CCN(C3CCCCC3)CC2)n(-c2ccccc2)n1 | -6 | 1.1 | 1.1 | -12
CCCCC(=O)Nc1cccc(-c2nn3c(C)nnc3s2)c1 | 17 | 0.8 | 0.9 | 14
Cc1cc(C)cc(NC(=O)c2nnn(Cc3cc(C)ccc3C)c2N)c1 | 68* | 0.3 | 0.7 | 31
COc1ccc(S(=O)(=O)Nc2ccc3c(c2)OCO3)cc1OC | 47 | 0.5 | 0 | 100*
COc1ccc(N=C2SCC(=O)N2c2ccc(OC)cc2)cc1 | -3 | 1 | 0.8 | 21
O=C(CN1CCN(S(=O)(=O)c2ccccc2)CC1)Nc1ccc2c(c1)OCO2 | 29 | 0.7 | 0.5 | 49
O=C(Cn1cnc2ccccc2c1=O)N1CCN(Cc2ccc3c(c2)OCO3)CC1 | 8 | 0.9 | 1 | -3
SMILES | CYP2C9 inhib | CYP2C9 activ | CYP2C19 activ | CYP2C19 inh
C(=C1/CCCC2=C1Nc1ncnn1C2c1ccccc1)/c1ccccc1 (stereo not drawn) | 25 | 0.7 | 0.5 | 49
COc1cccc(NC(=O)c2nc3ncccn3n2)c1 | -95 | 2* | 1.2 | -16
COC(=O)c1ccccc1NC(=S)NC(=O)c1cccc2ccccc12 | -18 | 1.2 | 0.8 | 16
CCOC(=O)c1ccc2c(c1)nc(SC/C(O)=C(\C#N)c1nc3ccccc3[nH]1)n2CC | 14 | 0.9 | 0.8 | 17
O=C(O)c1cnc(-c2ccccc2)nc1Sc1ccc(Cl)cc1 | 61* | 0.4 | 1 | 4
CCOC(=O)C1=C(C)NC2=C(C1c1ccc([N+](=O)[O-])cc1)S(=O)(=O)c1ccccc12 (stereo not drawn) | 62* | 0.4 | 0.9 | 6
CCN(CC)c1cnn(C/C(=N\OC)c2ccc(Cl)cc2)c(=O)c1Br | 94* | 0.1 | 0 | 97*
